Among the data in ChEMBL document CHEMBL1961873, “Compounds: GSK PKIS; Assays: Nanosyn kinase panel” (2012) are inhibition values, retold here.

Experiment [1] deals with Sphingosine kinase 1 (Homo sapiens) (UniProt Q9NYA1). The conditions noted are these: at 1 µM.
The target of experiment [2] is T1, Sphingosine kinase 2 (Homo sapiens) (UniProt Q9NRA0).
T1 sequence (whole entry): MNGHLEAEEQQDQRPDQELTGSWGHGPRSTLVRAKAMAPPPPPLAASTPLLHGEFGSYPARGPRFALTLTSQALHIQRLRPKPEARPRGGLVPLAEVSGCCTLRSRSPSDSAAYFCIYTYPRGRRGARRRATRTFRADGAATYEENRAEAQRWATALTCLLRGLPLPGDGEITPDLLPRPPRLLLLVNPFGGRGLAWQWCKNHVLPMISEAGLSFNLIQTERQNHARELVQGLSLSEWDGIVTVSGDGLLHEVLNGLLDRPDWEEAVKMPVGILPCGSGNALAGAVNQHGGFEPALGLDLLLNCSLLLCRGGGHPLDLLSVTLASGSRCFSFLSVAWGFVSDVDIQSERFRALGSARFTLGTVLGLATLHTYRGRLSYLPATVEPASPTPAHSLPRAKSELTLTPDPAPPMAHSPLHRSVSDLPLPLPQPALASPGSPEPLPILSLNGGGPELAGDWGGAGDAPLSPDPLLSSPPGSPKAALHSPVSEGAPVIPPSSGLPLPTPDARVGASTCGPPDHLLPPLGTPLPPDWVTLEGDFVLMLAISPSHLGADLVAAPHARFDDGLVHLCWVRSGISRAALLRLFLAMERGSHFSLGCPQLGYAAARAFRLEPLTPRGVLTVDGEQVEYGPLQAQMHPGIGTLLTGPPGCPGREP
The conditions noted are these: at 0.1 µM.

Experiment [3] concerns the target T1, Sphingosine kinase 2 (Homo sapiens). As to conditions: at 1 µM.
In experiment [4] the target is Casein kinase II subunit alpha (Homo sapiens) (UniProt P68400). The conditions noted are these: at 0.1 µM.
The target is the same in experiment [5]. The conditions noted are these: at 1 µM.
Experiment [6] deals with T2, Inhibitor of nuclear factor kappa-B kinase subunit alpha (Homo sapiens) (UniProt O15111).
T2 sequence (whole entry): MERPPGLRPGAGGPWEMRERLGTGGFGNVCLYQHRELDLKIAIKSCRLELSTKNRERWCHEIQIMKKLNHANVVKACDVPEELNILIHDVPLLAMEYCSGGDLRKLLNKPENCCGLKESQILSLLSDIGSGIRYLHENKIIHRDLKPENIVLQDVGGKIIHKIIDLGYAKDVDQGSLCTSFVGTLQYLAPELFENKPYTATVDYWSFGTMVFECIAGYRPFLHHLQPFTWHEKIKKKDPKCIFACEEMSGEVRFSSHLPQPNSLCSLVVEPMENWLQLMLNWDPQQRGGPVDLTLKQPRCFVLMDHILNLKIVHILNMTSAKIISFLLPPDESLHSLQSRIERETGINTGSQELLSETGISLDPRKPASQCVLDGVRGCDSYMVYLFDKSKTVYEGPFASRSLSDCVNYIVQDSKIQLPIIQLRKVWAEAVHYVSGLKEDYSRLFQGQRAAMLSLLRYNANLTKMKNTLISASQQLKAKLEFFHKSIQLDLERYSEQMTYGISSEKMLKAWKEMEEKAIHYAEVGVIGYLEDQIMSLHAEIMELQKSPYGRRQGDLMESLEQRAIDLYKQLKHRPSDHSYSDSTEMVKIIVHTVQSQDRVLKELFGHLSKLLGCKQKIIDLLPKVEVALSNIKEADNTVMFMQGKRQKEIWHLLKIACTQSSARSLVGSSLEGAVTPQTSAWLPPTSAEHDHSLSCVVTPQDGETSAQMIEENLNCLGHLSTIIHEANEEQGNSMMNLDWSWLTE
As to conditions: at 0.1 µM.

The target in experiment [7] is T2, Inhibitor of nuclear factor kappa-B kinase subunit alpha (Homo sapiens). The conditions noted are these: at 1 µM.
For experiment [8], the target named is T3, Inhibitor of nuclear factor kappa-B kinase subunit beta (Homo sapiens) (UniProt O14920).
T3 sequence (whole entry): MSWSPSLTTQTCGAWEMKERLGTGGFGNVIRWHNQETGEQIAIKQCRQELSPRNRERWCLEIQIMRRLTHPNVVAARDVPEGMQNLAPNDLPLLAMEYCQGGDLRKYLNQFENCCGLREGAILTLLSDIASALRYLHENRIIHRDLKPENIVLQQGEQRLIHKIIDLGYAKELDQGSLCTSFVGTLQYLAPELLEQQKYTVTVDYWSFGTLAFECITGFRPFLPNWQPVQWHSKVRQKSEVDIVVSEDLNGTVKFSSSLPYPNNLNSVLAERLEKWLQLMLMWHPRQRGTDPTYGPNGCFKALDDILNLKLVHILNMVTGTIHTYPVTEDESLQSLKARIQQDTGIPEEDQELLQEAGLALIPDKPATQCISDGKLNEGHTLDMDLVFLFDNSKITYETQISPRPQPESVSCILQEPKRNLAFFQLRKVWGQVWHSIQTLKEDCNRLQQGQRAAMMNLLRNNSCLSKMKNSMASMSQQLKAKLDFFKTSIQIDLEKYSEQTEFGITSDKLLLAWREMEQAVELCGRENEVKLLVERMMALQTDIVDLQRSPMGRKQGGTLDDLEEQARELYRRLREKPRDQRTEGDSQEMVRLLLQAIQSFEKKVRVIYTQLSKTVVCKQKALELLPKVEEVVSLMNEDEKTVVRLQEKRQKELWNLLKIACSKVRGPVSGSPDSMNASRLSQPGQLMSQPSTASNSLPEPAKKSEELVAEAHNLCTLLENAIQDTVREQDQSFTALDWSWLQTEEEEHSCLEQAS
The conditions noted are these: at 0.1 µM.

Experiment [9] concerns the target T3, Inhibitor of nuclear factor kappa-B kinase subunit beta (Homo sapiens). As to conditions: at 1 µM.
Experiment [10] addresses T4, Inhibitor of nuclear factor kappa-B kinase subunit epsilon (Homo sapiens) (UniProt Q14164).
T4 sequence (whole entry): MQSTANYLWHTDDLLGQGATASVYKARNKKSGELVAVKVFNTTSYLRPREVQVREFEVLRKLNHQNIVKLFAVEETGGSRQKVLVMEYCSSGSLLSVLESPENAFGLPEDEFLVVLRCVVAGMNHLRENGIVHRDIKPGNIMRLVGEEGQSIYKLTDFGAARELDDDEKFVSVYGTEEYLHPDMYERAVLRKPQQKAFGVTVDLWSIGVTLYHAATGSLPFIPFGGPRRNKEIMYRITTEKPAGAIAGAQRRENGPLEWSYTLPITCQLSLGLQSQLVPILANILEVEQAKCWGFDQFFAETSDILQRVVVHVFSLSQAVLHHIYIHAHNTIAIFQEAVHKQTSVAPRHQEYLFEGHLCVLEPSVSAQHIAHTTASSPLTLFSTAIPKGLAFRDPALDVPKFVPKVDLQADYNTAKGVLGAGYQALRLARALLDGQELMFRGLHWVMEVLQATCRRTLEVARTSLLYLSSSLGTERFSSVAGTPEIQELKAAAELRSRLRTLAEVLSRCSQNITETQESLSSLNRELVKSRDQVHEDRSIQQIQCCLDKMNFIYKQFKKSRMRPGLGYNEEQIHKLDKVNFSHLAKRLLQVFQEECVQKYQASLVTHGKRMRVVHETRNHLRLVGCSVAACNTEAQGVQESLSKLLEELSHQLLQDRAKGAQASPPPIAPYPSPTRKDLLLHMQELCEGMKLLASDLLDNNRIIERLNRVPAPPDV
The conditions noted are these: at 0.1 µM.

The target of experiment [11] is T4, Inhibitor of nuclear factor kappa-B kinase subunit epsilon (Homo sapiens). As to conditions: at 1 µM.
In experiment [12] the target is T5, Serine/threonine-protein kinase Nek1 (Homo sapiens) (UniProt Q96PY6).
T5 sequence (whole entry): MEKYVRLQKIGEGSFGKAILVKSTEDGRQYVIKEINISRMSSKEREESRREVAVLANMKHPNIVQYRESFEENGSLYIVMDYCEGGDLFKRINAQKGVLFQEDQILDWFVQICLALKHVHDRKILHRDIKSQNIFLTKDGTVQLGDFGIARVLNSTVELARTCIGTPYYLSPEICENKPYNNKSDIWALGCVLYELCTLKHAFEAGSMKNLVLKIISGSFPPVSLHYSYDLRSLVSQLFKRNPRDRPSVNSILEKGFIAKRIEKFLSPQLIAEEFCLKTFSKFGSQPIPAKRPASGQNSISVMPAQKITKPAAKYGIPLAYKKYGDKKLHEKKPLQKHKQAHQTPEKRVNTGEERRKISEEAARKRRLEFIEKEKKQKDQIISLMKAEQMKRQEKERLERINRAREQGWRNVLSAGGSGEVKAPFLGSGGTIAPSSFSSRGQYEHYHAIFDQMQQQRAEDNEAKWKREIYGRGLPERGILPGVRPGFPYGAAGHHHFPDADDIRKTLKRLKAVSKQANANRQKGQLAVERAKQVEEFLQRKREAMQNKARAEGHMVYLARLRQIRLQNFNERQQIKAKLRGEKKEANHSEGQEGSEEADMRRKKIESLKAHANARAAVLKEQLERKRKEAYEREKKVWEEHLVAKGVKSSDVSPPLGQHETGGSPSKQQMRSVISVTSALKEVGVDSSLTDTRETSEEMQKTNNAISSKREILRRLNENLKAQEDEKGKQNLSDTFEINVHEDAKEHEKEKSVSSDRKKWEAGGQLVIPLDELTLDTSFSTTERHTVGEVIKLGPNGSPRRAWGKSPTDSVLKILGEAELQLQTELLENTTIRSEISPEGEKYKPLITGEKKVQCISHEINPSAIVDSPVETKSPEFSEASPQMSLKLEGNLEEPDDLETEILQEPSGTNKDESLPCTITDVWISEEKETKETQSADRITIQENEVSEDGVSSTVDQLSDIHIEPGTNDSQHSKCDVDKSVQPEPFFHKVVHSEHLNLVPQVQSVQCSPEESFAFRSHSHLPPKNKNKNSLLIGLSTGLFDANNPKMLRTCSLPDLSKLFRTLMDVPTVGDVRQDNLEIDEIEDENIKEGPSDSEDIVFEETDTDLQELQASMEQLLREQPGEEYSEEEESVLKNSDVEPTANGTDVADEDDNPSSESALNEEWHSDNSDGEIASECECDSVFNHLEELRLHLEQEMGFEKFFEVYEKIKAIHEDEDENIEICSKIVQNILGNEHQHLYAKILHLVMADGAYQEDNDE
As to conditions: at 0.1 µM.

Experiment [13] has as its target T5, Serine/threonine-protein kinase Nek1 (Homo sapiens). As to conditions: at 1 µM.
For experiment [14], the target named is T6, Serine/threonine-protein kinase Nek2 (Homo sapiens) (UniProt P51955).
T6 sequence (whole entry): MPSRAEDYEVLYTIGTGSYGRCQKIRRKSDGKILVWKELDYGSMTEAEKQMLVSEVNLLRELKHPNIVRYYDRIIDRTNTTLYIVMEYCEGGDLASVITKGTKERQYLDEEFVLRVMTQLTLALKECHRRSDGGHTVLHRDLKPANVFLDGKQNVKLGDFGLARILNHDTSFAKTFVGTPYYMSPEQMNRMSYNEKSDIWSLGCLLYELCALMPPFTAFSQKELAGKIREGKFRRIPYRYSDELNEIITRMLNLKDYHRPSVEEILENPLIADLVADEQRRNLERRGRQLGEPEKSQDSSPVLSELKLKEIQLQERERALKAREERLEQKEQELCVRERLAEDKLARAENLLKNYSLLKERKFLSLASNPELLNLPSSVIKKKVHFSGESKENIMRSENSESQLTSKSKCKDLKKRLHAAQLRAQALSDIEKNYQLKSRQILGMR
The conditions noted are these: at 0.1 µM.

In experiment [15] the target is T6, Serine/threonine-protein kinase Nek2 (Homo sapiens). As to conditions: at 1 µM.
The target of experiment [16] is Serine/threonine-protein kinase Nek6 (Homo sapiens) (UniProt Q9HC98). As to conditions: at 0.1 µM.
Experiment [17] has the same target. As to conditions: at 1 µM.
Experiment [18] has as its target Serine/threonine-protein kinase Nek7 (Homo sapiens) (UniProt Q8TDX7). The conditions noted are these: at 0.1 µM.
Experiment [19] has the same target. As to conditions: at 1 µM.
Experiment [20] addresses T7, Serine/threonine-protein kinase Nek9 (Homo sapiens) (UniProt Q8TD19).
T7 sequence (whole entry): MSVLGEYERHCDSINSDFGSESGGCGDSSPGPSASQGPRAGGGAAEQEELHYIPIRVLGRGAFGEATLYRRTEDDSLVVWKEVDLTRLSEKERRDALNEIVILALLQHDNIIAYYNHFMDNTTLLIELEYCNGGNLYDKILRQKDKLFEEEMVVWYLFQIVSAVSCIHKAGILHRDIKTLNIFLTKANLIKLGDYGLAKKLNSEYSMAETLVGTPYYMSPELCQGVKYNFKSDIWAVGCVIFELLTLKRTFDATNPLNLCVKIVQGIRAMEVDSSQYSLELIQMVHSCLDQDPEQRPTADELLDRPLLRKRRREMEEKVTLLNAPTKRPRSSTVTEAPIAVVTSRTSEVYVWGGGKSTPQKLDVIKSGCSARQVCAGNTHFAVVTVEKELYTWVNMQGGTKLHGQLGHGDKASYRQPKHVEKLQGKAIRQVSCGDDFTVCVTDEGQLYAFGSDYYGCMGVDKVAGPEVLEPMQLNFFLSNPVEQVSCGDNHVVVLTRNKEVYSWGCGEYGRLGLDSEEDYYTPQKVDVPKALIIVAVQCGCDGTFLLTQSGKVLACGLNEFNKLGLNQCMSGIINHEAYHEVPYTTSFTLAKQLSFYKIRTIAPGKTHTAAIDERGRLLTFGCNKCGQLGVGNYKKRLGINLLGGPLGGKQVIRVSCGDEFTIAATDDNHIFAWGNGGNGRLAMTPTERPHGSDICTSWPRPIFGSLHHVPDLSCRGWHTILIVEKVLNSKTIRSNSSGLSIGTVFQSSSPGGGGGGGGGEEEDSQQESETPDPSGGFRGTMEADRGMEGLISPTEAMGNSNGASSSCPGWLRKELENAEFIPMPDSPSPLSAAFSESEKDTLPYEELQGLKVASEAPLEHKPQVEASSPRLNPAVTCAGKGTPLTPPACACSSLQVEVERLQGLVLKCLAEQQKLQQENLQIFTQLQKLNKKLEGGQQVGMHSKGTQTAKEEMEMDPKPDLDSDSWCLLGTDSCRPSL
As to conditions: at 0.1 µM.

Chain of Casein kinase II subunit alpha (Homo sapiens) (P68400 whole entry, looked up): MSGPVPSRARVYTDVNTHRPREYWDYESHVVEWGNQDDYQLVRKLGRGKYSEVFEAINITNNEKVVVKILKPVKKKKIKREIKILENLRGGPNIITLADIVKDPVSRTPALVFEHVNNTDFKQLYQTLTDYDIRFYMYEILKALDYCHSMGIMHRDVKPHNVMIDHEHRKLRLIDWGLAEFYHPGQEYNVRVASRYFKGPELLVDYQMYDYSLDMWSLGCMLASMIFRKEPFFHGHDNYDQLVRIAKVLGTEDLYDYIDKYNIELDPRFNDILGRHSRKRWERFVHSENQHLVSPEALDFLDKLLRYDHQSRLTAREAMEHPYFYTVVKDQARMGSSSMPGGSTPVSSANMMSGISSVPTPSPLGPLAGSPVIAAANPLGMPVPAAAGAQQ
Chain of Serine/threonine-protein kinase Nek7 (Homo sapiens) (Q8TDX7 whole entry, looked up): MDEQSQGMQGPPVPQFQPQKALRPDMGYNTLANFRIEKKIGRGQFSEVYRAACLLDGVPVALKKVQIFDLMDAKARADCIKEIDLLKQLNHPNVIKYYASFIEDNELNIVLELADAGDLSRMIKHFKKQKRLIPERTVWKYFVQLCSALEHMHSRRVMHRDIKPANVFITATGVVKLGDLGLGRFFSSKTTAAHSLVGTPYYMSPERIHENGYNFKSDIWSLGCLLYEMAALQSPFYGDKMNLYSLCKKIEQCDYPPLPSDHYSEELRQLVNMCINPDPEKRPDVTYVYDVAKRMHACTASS
Chain of Serine/threonine-protein kinase Nek6 (Homo sapiens) (Q9HC98 whole entry): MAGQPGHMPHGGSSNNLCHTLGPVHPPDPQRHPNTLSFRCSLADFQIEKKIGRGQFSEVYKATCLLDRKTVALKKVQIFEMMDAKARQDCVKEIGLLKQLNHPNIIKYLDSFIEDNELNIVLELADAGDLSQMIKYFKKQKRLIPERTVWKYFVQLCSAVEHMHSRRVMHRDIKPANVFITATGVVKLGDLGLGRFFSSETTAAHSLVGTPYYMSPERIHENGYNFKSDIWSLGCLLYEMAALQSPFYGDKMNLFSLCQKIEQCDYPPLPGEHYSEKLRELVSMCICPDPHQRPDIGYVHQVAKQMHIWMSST
Chain of Sphingosine kinase 1 (Homo sapiens) (Q9NYA1 whole entry): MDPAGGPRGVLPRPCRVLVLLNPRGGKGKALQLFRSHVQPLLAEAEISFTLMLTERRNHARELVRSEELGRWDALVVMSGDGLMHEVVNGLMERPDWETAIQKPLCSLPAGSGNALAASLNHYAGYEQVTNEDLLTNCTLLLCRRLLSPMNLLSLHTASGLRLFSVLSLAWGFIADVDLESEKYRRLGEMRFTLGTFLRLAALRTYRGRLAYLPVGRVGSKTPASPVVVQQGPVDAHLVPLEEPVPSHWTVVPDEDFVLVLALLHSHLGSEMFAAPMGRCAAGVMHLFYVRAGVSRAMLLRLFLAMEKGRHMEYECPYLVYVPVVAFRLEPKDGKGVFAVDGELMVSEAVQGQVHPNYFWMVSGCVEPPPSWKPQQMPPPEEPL

The inhibition is the relative decrease from the control value, in per cent. As for `NCc1ccc(-n2c(-c3nonc3N)nc3cnccc32)cc1`, the inhibition in experiment [1] was -0.9%; in experiment [2] it was 0.05%; in experiment [3] it was -0.74%; in experiment [4], 9.32%; in experiment [5], 9.93%; in [6] it was 7.27%. Besides, the inhibition in [7] was found to be 7.43%; in experiment [8] it was 8.87%; in experiment [9], 7.17%; in experiment [10], 5.51%; in experiment [11], 11.4%; in experiment [12], 3.18%. Also, the inhibition stood at 3.48% in [13]; 6.17% in experiment [14]; 7.8% in experiment [15]; 3.51% in experiment [16]; 3.42% in experiment [17]; 7.27% in experiment [18]. The values for the inhibition in [19] and in [20] were 7.6% and 2.32%, respectively.
